Compound activity as filed in PubChem BioAssay.
D1 ag = agonists of human D1 dopamine receptor; HEK293 T-REx D1 cells, calcium flux, agonist mode; P21728; hit rate 1% among 360,000; activation, % at 2 µM; AID 504660; note: 0% is about no effect
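Agonism was scored from calcium flux recorded over 180 s (1 read/s) after pintool compound addition, following a 10-cycle baseline. Cells were inducible force-coupled HEK293 TREx D1, plated overnight at 30 C and loaded with no-wash calcium dye.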
TRHR PAM = allosterically enhances the human TRH receptor | hit rate 0.66% among 360,000 | enhancement, % at 2 µM | TRHR cells, fluo-8 calcium fluorescence, EC20 TRH enhancement; in the data active = enhancement above about 30%; note: 0% is about no effect
Target sequence (P34981 whole entry, looked up): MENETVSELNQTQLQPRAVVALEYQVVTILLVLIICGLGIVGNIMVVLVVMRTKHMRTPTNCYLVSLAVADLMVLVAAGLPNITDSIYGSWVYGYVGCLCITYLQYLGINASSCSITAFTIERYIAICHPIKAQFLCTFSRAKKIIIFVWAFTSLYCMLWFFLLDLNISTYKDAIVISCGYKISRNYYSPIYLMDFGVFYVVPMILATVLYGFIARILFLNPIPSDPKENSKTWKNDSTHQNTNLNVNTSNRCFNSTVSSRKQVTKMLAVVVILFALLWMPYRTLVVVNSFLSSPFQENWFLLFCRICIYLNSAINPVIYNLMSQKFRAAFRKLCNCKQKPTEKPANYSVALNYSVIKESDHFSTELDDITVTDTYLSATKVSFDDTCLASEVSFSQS
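TRHR-expressing cells loaded with fluo-8 calcium dye were read kinetically (ex 480/em 530) during compound addition, then stimulated with an EC20 of TRH (10 nM final). Enhancement of the Gq-mediated intracellular calcium response was scored.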
D1 potentiator = human D1 dopamine receptor positive modulation; HEK293 TREx D1 cells, calcium flux, dopamine EC20 potentiation; potentiation, % at 10 µM; hit rate 0.036% among 360,000; AID 504651; in the data active = potentiation above about 30%; note: 0% is about no effect
TRHR ag = TRH receptor (human) agonism. P34981. TRHR cells, calcium flux fluo-8, FDSS agonist mode. activation, % at 2 µM. hit rate 0.18% among 360,000. AID 493084; note: 0% is about no effect
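Read-out: compound-evoked intracellular calcium rise in TRHR cells, fluo-8 dye, kinetic FDSS fluorescence at 1 s/cycle following a 10-cycle baseline. Cells cultured overnight before dye loading (30 min–1.5 h, RT).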
D1 antag = blocks dopamine activation of the human D1 receptor; P21728; activity change, negative = inhibition, % at 10 µM; AID 504652; hit rate 3.2% among 360,000; HEK293 TREx D1 cells, calcium flux, dopamine EC80; hits give low values; in the data active = activity change below about -30%; note: % is set by controls: 0 for no effect and ±100 for the full control effect
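Inducible Hek293 Trex D1 cells (tetracycline, overnight, 30 C). Calcium dye 30–90 min RT. Antagonist mode: EC80 dopamine added after 180 s compound read.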
* = called active by the depositor; · = not tested or not shown. Most compounds without a hit are left out; they make up all but 4.7% or so of the library. Cut-off read from the data, not from the text of the source, unless noted: active = activation above about 30%; inactive = the rest.

SMILES	D1 ag	TRHR PAM	D1 potentiator	TRHR ag	D1 antag
Cc1cc2c(s1)c1cnn(Cc3c(C)cc(F)cc3C)c(=O)c1n2C	1	4	2	1	1
COc1cccc(N2CCN(c3ncnc4c3[nH]c3ccc(F)cc34)CC2C)c1 (stereo not given)	11	6	-8	0	-35*
CCCOc1cccc(C2/C(=C(/O)c3ccc(F)cc3)C(=O)C(=O)N2CCN(C)C)c1 (stereo not given)	3	-2	-3	0	1
c1ccc(SCCN2CCc3ccccc3C2)cc1	1	15	-2	-1	-73*
c1ccc2[nH]c(CSc3nc4ccccc4o3)nc2c1	33*	8	-3	0	-3
CCOC(=O)CN1C(=O)S/C(=C/c2ccc(N3CCCCC3)o2)C1=O	55*	-1	-2	22	11
CC(=O)c1ccc(OCCCC(=O)NC2CCCc3ccccc32)cc1 (stereo not given)	0	-3	-1	-1	-32*
Cc1ccc(C2CC(=O)Oc3cc(O)ccc32)cc1 (stereo not given)	5	1	-5	3	-30*
O=C(NCc1ccncc1)C(F)(F)C(F)(F)C(=O)NCc1ccncc1	6	-1	-7	1	-43*
CC(C)Oc1ccccc1NC(=O)CSc1nc2ccccc2c(=O)n1C	5	3	-8	-1	-1
CCCCOc1ccc(C(=O)Nc2ccc3c(c2)CCCN3S(=O)(=O)c2ccc(C)cc2)cc1	1	2	0	1	-10
COc1ccc(/C=C(/C(=O)c2cccs2)N2C=CC=CC2=C(C#N)C#N)cc1	1	-1	-7	1	-24
CC(C)NC(=O)N1CCN(S(=O)(=O)c2ccc3c(ccn3C)c2)CC1	-1	7	4	0	-22
COc1cccc(NC(=S)NNC(=O)Cn2nc([N+](=O)[O-])cc2C)c1	1	41*	1	0	1
COc1cccc(CC(=O)OCC(=O)NNC(=O)c2ccc(Br)cc2)c1	7	-1	·	0	-33*
C#CCOc1c(Cl)cc(/C=N/O)cc1OC	0	1	-1	-1	-62*
CCn1nc(C)c2c(-c3ccccc3)cc(=O)n(C(C)C(=O)NCCc3ccc(OC)c(OC)c3)c21 (stereo not given)	0	7	-5	0	1
Cc1ccc(NC(=O)c2ccc3c(=O)n4c(nc3c2)CCCCC4)cc1F	14	-2	·	0	-24
O=C(/C=C/c1cn(CC(O)CN2CCCCCC2)c2ccccc12)c1cccs1 (stereo not given)	77*	5	-8	11	-21
CC12CCC(=O)N1C(C(=O)N1CCN(c3ccccc3)CC1)CS2 (stereo not given)	3	-11	-1	0	-16
CC(C)C(=O)NC(c1ccc([N+](=O)[O-])cc1)c1c(O)ccc2ccccc12 (stereo not given)	14	2	-7	-1	-32*
C#CCOCCOCCOCCNc1nc(N2CCN(C(=O)CCCCCCCCCCNC(=O)[C@@H](CCC(=O)O)n3cc(CCCCCN)nn3)CC2)nc(N2CCN(C(=O)CCCCCCCCCCNC(=O)[C@H](CCCCN)n3cc(C[C@@H](C)CC)nn3)CC2)n1	65*	5	44*	2	67
CCCCCOc1ccc(NC(=O)Cn2c(-c3nonc3N)nc3ccccc32)cc1	5	2	1	2	-6
CCN(CC)S(=O)(=O)c1cccc(-c2nnc(SCCCC(=O)c3ccc(F)cc3)o2)c1	34*	-5	-3	4	0
CCc1ccc(-c2cc(C)no2)cc1S(=O)(=O)N1CCCN(Cc2ccc(F)cc2)C1	7	-6	-4	1	-31*
O=S(=O)(c1ccc(Cl)cc1)N1CCCCCC1	0	-1	-1	0	4
CC(C)n1c(S(=O)(=O)O)nc2ccccc21	2	-5	-7	1	-34*
CC(NC(=O)C1CCCN(C(=O)c2ccc(Cl)cc2)C1)c1cccc(C(F)(F)F)c1 (stereo not given)	12	-8	·	1	-37*
COc1ccc(OC)c(NC(=O)Cn2cc(C(=O)c3cccs3)c3ccccc32)c1	1	7	4	0	-34*
CC(C)C(=O)N1CCN(c2ccc(NC(=O)c3ccc([N+](=O)[O-])o3)cc2Cl)CC1	13	-5	-4	-2	-41*
